Results as given in PubChem BioAssay AID1159580 (chemical genetic matrix, 2015).
Out of some 5,500 compounds screened, about 2,000 (36%) were called active. Another 18% or so got no clear call; they are omitted. Cut-off read from the data, not from the text of the source: active = normalized growth mostly below about 0.91 (no sharp cut-off); inconclusive = no clear call, values can overlap the other calls; inactive = mostly above about 0.92. The list shows a part of the results.

Assay: chemical genetic growth profiling, strain panel (AID 1159580);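 note: tested at 20 µM; growth read once vehicle control cultures reached saturation at 30 °C; 1 = growth at the plate median or of vehicle wells; lower values mean less growth of the strain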
Conditions: growth OD
[1] = S. cerevisiae deletion strains, locus YDL101C, strain DUN1, active compounds read low
[2] = S. cerevisiae deletion strains, locus YHR030C, strain SLT2, active compounds read low

Measured: normalized growth

CC(C)(C)C(=O)c1sc2sc(C(=O)C(C)(C)C)c(N)c2c1N
active: S. cerevisiae deletion strains, locus YFR019W, strain FAB1, active compounds read low 0.47 | [2] 0.152 | S. cerevisiae deletion strains, locus YHR079C, strain IRE1, active compounds read low 0.274 | S. cerevisiae deletion strains, locus YLR113W, strain HOG1, active compounds read low 0.663 | S. cerevisiae deletion strains, locus YOL136C, strain PFK27, active compounds read low 0.6 | S. cerevisiae deletion strains, locus YPL204W, strain HRR25, active compounds read low 0.646 | S. cerevisiae deletion strains, locus YPL256C, strain CLN2, active compounds read low 0.326
inactive: S. cerevisiae deletion strains, locus YAR019C, strain CDC15, active compounds read low 0.993 | S. cerevisiae deletion strains, locus YBL105C, strain PKC1, active compounds read low 0.992 | S. cerevisiae deletion strains, locus YBR135W, strain CKS1, active compounds read low 0.984 | S. cerevisiae deletion strains, locus YBR136W, strain MEC1, active compounds read low 0.984 | S. cerevisiae deletion strains, locus YBR160W, strain CDC28, active compounds read low 0.994 | S. cerevisiae deletion strains, locus YDL017W, strain CDC7, active compounds read low 0.993 | S. cerevisiae deletion strains, locus YDL028C, strain MPS1, active compounds read low 0.992 | [1] 0.981 | S. cerevisiae deletion strains, locus YDL108W, strain KIN28, active compounds read low 0.989 | S. cerevisiae deletion strains, locus YDL132W, strain cdc53, active compounds read low 0.975 | S. cerevisiae deletion strains, locus YDL214C, strain PRR2, active compounds read low 0.835 | S. cerevisiae deletion strains, locus YDR052C, strain DBF4, active compounds read low 0.999 | S. cerevisiae deletion strains, locus YDR054C, strain cdc34, active compounds read low 0.983 | S. cerevisiae deletion strains, locus YDR226W, strain ADK1, active compounds read low 0.976 | S. cerevisiae deletion strains, locus YDR477W, strain SNF1, active compounds read low 0.875 | S. cerevisiae deletion strains, locus YER123W, strain YCK3, active compounds read low 0.752 | S. cerevisiae deletion strains, locus YER133W, strain GLC7, active compounds read low 0.862 | S. cerevisiae deletion strains, locus YFL009W, strain cdc4, active compounds read low 0.988 | S. cerevisiae deletion strains, locus YFL029C, strain CAK1, active compounds read low 0.991 | S. cerevisiae deletion strains, locus YFR003C, strain YPI1, active compounds read low 0.997 | S. cerevisiae deletion strains, locus YFR028C, strain CDC14, active compounds read low 0.982 | S. cerevisiae deletion strains, locus YGR040W, strain KSS1, active compounds read low 0.879 | S. cerevisiae deletion strains, locus YGR052W, strain FMP48, active compounds read low 0.689 | S. cerevisiae deletion strains, locus YGR092W, strain DBF2, active compounds read low 0.894 | S. cerevisiae deletion strains, locus YHR082C, strain KSP1, active compounds read low 0.62 | S. cerevisiae deletion strains, locus YHR205W, strain SCH9, active compounds read low 0.872 | S. cerevisiae deletion strains, locus YIL147C, strain SLN1, active compounds read low 0.995 | S. cerevisiae deletion strains, locus YJL095W, strain BCK1, active compounds read low 0.52 | S. cerevisiae deletion strains, locus YJL128C, strain PBS2, active compounds read low 0.931 | S. cerevisiae deletion strains, locus YJL157C, strain FAR1, active compounds read low 0.785 | S. cerevisiae deletion strains, locus YJR016C, strain ILV3, active compounds read low 0.99 | S. cerevisiae deletion strains, locus YJR066W, strain TOR1 (second series), active compounds read low 0.823 | S. cerevisiae deletion strains, locus YJR066W, strain TOR1, active compounds read low 0.589 | S. cerevisiae deletion strains, locus YKL048C, strain ELM1, active compounds read low 0.983 | S. cerevisiae deletion strains, locus YKL067W, strain YNK1, active compounds read low 0.902 | S. cerevisiae deletion strains, locus YKL101W, strain HSL1, active compounds read low 0.962 | S. cerevisiae deletion strains, locus YKL193C, strain SDS22, active compounds read low 0.987 | S. cerevisiae deletion strains, locus YKL203C, strain TOR2, active compounds read low 0.936 | S. cerevisiae deletion strains, locus YLR133W, strain CKI1, active compounds read low 0.888 | S. cerevisiae deletion strains, locus YLR403W, strain SFP1, active compounds read low 0.851 | S. cerevisiae deletion strains, locus YML070W, strain DAK1, active compounds read low 0.704 | S. cerevisiae deletion strains, locus YMR001C, strain CDC5, active compounds read low 0.993 | S. cerevisiae deletion strains, locus YMR205C, strain PFK2 (second series), active compounds read low 0.965 | S. cerevisiae deletion strains, locus YMR277W, strain FCP1, active compounds read low 0.989 | S. cerevisiae deletion strains, locus YNL006W, strain LST8, active compounds read low 0.999 | S. cerevisiae deletion strains, locus YNL020C, strain ARK1, active compounds read low 0.892 | S. cerevisiae deletion strains, locus YNL161W, strain CBK1, active compounds read low 0.994 | S. cerevisiae deletion strains, locus YNL183C, strain NPR1, active compounds read low 0.855 | S. cerevisiae deletion strains, locus YNL207W, strain RIO2, active compounds read low 0.989 | S. cerevisiae deletion strains, locus YNL222W, strain SSU72, active compounds read low 0.993 | S. cerevisiae deletion strains, locus YNL307C, strain MCK1 (second series), active compounds read low 0.97 | S. cerevisiae deletion strains, locus YOL078W, strain AVO1, active compounds read low 0.987 | S. cerevisiae deletion strains, locus YOR061W, strain CKA2, active compounds read low 0.915 | S. cerevisiae deletion strains, locus YOR119C, strain RIO1, active compounds read low 1.01 | S. cerevisiae deletion strains, locus YOR231W, strain MKK1, active compounds read low 0.682 | S. cerevisiae deletion strains, locus YOR329C, strain SCD5, active compounds read low 0.991 | S. cerevisiae deletion strains, locus YPL031C, strain PHO85, active compounds read low 0.804 | S. cerevisiae deletion strains, locus YPL153C, strain RAD53, active compounds read low 0.692 | S. cerevisiae deletion strains, locus YPL209C, strain IPL1, active compounds read low 0.993 | S. cerevisiae deletion strains, locus YPR025C, strain CCL1, active compounds read low 0.991 | S. cerevisiae deletion strains, locus YPR106W, strain ISR1, active compounds read low 0.995 | S. cerevisiae deletion strains, locus YPR111W, strain DBF20, active compounds read low 0.99 | S. cerevisiae deletion strains, strain NNK1, active compounds read low 0.996 | S. cerevisiae deletion strains, strain TSCII, active compounds read low 0.994

CC(C)(C)c1ccc(-c2cc(N)c(C(N)=O)s2)cc1
inactive: S. cerevisiae deletion strains, locus YAL013W, strain DEP1, active compounds read low 0.978 | S. cerevisiae deletion strains, locus YBR229C, strain ROT2, active compounds read low 0.997 | S. cerevisiae deletion strains, locus YCL061C, strain MRC1, active compounds read low 1.01 | [1] 1.01 | S. cerevisiae deletion strains, locus YDR150W, strain NUM1, active compounds read low 0.974 | S. cerevisiae deletion strains, locus YEL061C, strain CIN8, active compounds read low 0.967 | S. cerevisiae deletion strains, locus YGR078C, strain PAC10, active compounds read low 1.01 | [2] 0.761 | S. cerevisiae deletion strains, locus YHR087W, strain rtc3, active compounds read low 1.02 | S. cerevisiae deletion strains, locus YJR043C, strain POL32, active compounds read low 0.979 | S. cerevisiae deletion strains, locus YJR075W, strain HOC1, active compounds read low 1 | S. cerevisiae deletion strains, locus YKL190W, strain CNB1, active compounds read low 1 | S. cerevisiae deletion strains, locus YLR039C, strain RIC1, active compounds read low 0.93 | S. cerevisiae deletion strains, locus YLR058C, strain SHM2 (second series), active compounds read low 1.01 | S. cerevisiae deletion strains, locus YLR085C, strain ARP6, active compounds read low 0.987 | S. cerevisiae deletion strains, locus YLR262C, strain YPT6, active compounds read low 0.827 | S. cerevisiae deletion strains, locus YML094W, strain GIM5, active compounds read low 1.01 | S. cerevisiae deletion strains, locus YMR219W, strain ESC1, active compounds read low 0.996 | S. cerevisiae deletion strains, locus YMR263W, strain SAP30, active compounds read low 0.967 | S. cerevisiae deletion strains, locus YMR307W, strain GAS1, active compounds read low 0.881 | S. cerevisiae deletion strains, locus YNL153C, strain GIM3, active compounds read low 1 | S. cerevisiae deletion strains, locus YNL298W, strain CLA4 (second series), active compounds read low 0.966 | S. cerevisiae deletion strains, locus YNL322C, strain KRE1, active compounds read low 0.985 | S. cerevisiae deletion strains, locus YNR030W, strain Alg12, active compounds read low 0.942 | S. cerevisiae deletion strains, locus YOL006C, strain TOP1, active compounds read low 0.946 | S. cerevisiae deletion strains, locus YPL055C, strain LGE1, active compounds read low 0.916 | S. cerevisiae deletion strains, locus YPL241C, strain CIN2, active compounds read low 0.983 | S. cerevisiae deletion strains, locus YPR135W, strain CTF4, active compounds read low 0.783 | S. cerevisiae strains, strain wild type, active compounds read low 0.989
